Experimental data reported in PubChem BioAssay.
The source made the active and inactive calls. Unless noted, no rule for the calls is given here.

Tests used:
[1] = compounds binding Alexa647 anti-His antibody – biochemical, small-molecule microarray, 635 nm fluorescence, artefact control for SMM control protein annotation, primary screen (AID 1128); conditions: higher = more signal;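 also: score merges feature fluorescence with signal-to-noise for each printed compound spot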
[2] = system: Human papillomavirus type 1a E7 protein (residues 1-88); experiment: HPV1a E7 small-molecule binders, primary screen, biochemical, small-molecule microarray, residues 1-88, 635 nm (AID 1129); conditions: small-molecule microarray binding, fluorescence 635 nm; higher = more signal
[3] = molecular target: Focal adhesion kinase 1 (Homo sapiens) (UniProt Q05397); experiment: PTK2 protein binding on printed compound slides – biochemical, small-molecule microarray, 635/667 nm fluorescence, BSA, DTT, primary screen (AID 1130); conditions: 635 nm fluorescence, higher = more signal;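 also: composite of spot emission at 667 nm and signal to noise over triplicate slides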
Focal adhesion kinase 1 (Homo sapiens), sequence (Q05397 whole entry, looked up): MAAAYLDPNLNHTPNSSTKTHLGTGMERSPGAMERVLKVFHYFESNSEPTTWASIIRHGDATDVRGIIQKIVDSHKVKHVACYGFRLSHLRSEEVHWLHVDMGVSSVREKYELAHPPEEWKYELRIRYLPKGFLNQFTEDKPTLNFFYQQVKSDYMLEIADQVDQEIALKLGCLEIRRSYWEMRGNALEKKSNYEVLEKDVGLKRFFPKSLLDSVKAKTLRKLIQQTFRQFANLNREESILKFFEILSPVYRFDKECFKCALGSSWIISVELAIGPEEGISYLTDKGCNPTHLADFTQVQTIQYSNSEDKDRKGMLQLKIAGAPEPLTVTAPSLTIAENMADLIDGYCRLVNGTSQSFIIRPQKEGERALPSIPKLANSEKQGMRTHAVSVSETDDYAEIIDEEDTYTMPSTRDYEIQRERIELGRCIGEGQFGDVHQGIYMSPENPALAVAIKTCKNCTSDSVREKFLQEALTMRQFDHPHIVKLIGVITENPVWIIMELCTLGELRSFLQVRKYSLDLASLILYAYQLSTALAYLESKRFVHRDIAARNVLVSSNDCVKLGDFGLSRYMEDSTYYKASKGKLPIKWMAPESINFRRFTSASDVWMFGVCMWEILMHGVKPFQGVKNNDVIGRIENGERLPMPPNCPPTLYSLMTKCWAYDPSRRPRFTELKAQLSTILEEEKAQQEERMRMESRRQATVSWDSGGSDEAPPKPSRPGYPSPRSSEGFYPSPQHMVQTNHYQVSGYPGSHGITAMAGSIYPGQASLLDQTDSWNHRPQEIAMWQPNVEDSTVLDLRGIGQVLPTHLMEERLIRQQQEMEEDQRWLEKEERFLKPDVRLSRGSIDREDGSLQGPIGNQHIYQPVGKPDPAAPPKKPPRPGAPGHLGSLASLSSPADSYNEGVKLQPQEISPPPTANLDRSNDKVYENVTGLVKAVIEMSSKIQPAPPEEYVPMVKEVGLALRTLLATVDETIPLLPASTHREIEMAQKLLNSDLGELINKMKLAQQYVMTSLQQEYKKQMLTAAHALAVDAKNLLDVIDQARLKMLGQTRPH

[4] = system: Fibrinogen (Alexa647-labelled); experiment: Alexa647-fibrinogen binding to printed small molecules – biochemical, small-molecule microarray, 635/667 nm fluorescence, artefact control for SMM control-protein annotation, profiling panel (AID 1131); conditions: fibrinogen-A647 binding fluorescence, higher = more signal;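 also: z-score merges 667 nm fluorescence with per-spot signal-to-noise over triplicate slides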
[5] = molecular target: Follistatin (Homo sapiens) (UniProt P19883); experiment: FST protein binding to printed compounds – biochemical, small-molecule microarray, 635/667 nm fluorescence, primary screen (AID 1132); conditions: 635 nm fluorescence, higher = more signal
Follistatin (Homo sapiens), sequence (P19883 whole entry, looked up): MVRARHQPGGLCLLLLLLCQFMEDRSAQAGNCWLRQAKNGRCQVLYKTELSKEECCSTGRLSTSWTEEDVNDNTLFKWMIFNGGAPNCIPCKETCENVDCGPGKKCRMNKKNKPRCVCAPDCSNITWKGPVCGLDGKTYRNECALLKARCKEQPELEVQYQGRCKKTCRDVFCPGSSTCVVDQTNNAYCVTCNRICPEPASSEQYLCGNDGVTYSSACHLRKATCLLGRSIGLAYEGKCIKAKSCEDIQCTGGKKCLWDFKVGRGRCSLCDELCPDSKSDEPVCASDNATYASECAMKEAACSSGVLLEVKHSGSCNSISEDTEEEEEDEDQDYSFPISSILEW

[6] = molecular target: Fibroblast growth factor 2 (Homo sapiens) (UniProt P09038); experiment: basic fibroblast growth factor binding to printed compounds – biochemical, small-molecule microarray, 635/667 nm fluorescence, primary screen (AID 1133); conditions: FGF2, fluorescence 635/667, higher = more signal
Fibroblast growth factor 2 (Homo sapiens), sequence (P09038 whole entry, looked up): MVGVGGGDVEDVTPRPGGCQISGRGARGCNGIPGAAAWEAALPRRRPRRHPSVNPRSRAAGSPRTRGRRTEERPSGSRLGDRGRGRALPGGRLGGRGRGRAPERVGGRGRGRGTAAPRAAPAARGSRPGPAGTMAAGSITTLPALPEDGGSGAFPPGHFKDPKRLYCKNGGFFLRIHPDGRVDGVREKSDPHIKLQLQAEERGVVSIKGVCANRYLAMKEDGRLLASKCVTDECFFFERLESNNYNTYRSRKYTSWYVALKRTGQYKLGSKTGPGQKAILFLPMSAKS

[7] = JC-1 mitochondrial potential readout, lung cancer cells – cell-based, A549, JC-1 fluorescence, basal, 24 h, 100 nL, profiling panel (AID 1138); conditions: higher = more signal;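 also: A549 lung adenocarcinoma cells under basal conditions with no added stimulus; test concentration not given here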
Lefty1 = Lefty1 protein binding to printed compounds – biochemical, small-molecule microarray, 635/667 nm fluorescence, primary screen (AID 1139); conditions: fluorescence 635/667, higher = more signal
[8] = system: wheat germ agglutinin (Triticum aestivum), Alexa647-labelled; experiment: Alexa647-WGA lectin binding to printed small molecules – biochemical, small-molecule microarray, 635/667 nm fluorescence, artefact control for SMM control-protein annotation, profiling panel (AID 1140); conditions: WGA-A647 binding, 635 nm fluorescence, higher = more signal;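 also: score merges 667 nm feature emission with signal to noise over triplicate slides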
[9] = molecular target: Luciferin 4-monooxygenase (Photinus pyralis) (UniProt P08659); experiment: inhibition of purified Photinus pyralis luciferase – biochemical, luminescence, purified enzyme, 2006 set, primary screen (AID 1141); conditions: purified firefly luciferase, SteadyGlo luminescence, 30 min; higher = more signal, called active from +8 up or from −8 down;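 also: cell-free assay with purified firefly luciferase at 100 ng per well in PBS; test concentration not given here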
Luciferin 4-monooxygenase (Photinus pyralis), sequence (P08659 whole entry, looked up): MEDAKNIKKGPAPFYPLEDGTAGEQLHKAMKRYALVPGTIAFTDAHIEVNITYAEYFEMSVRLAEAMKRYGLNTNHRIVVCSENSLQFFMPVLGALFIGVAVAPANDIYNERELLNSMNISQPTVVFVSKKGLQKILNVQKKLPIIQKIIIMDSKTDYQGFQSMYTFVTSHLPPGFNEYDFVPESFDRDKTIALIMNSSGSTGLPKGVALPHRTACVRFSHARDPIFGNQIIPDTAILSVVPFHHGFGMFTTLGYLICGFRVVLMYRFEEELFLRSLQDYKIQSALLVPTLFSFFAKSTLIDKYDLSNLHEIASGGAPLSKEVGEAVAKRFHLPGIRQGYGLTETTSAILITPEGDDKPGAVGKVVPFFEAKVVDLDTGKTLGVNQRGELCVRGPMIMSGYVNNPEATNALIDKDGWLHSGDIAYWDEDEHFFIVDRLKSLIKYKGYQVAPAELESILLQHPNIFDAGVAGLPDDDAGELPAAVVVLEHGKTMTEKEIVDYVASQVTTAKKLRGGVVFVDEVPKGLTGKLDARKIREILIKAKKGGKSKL

[10] = system: Wnt5a (protein binding on small-molecule microarray); experiment: small molecules binding Wnt5a protein – biophysical, small-molecule microarray, 635/667 nm fluorescence, primary screen (AID 1142); conditions: 635 nm fluorescence, higher = more signal;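 also: fluorescence read at 667 nm with signal to noise per printed feature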
[11] = ATP-based viability of Huh7 replicon cells – cell-based, CellTiter-Glo luminescence, basal, 48 h, cytotoxicity control for HCV replication inhibitor project, primary screen (AID 1143); conditions: higher = more signal, called active from +8 up or from −8 down;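 also: Huh7 hepatoma cells carrying a hepatitis C replication reporter with no stimulus; test concentration not given here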
[12] = Pseudomonas biofilm growth suppression – PAO1 strain, BacTiter-Glo luminescence, LB-PBS, primary screen (AID 1144); conditions: P. aeruginosa PAO1 biofilm, 12 h, higher = more signal
[13] = basal CRE-LacZ reporter activity in PC12 – cell-based, unstimulated, primary screen (AID 1145); conditions: no forskolin, luminescence, 4.5 h, higher = more signal, called active from +8 up or from −8 down
[14] = forskolin-driven CRE-LacZ activity in PC12 – cell-based, CRE-LacZ reporter, forskolin-stimulated, primary screen (AID 1146); conditions: luminescence, 4.5 h, higher = more signal, called active from +8 up or from −8 down;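 also: PC12 cells with 6xCRE LacZ reporter stimulated by forskolin 10 µM; beta-galactosidase reporter signal reflecting CREB driven transcription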
[15] = molecular target: Streptavidin (Streptomyces avidinii) (UniProt P22629); experiment: compounds binding control protein streptavidin – biophysical, small-molecule microarray, 635/667 nm fluorescence, artefact control for SMM compound annotation, primary screen (AID 1147); conditions: higher = more signal;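 also: signal reflects streptavidin binding to arrayed compounds as a control protein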
Streptavidin (Streptomyces avidinii), sequence (P22629 whole entry, looked up): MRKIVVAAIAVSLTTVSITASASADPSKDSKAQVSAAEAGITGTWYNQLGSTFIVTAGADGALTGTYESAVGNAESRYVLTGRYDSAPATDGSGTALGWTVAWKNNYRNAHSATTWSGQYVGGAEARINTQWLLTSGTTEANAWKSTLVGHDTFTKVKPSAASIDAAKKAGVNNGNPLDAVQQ

[16] = probe aInhba binding on compound microarray – biochemical, small-molecule microarray, 635/667 nm fluorescence, primary screen (AID 1148); conditions: higher = more signal;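 also: score merges 667nm spot fluorescence with signal-to-noise for antibody binding to printed compounds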
Torsin-1A (Homo sapiens) [17] = molecular target: Torsin-1A (Homo sapiens) (UniProt O14656); experiment: TOR1A wild-type binding on microarray – cell lysate, small-molecule microarray, lysate, 635/667 nm, primary screen (AID 1149); conditions: COS7 hTOR1A-WT lysate, 635 nm fluorescence, higher = more signal
Torsin-1A (Homo sapiens), sequence (O14656 whole entry, looked up): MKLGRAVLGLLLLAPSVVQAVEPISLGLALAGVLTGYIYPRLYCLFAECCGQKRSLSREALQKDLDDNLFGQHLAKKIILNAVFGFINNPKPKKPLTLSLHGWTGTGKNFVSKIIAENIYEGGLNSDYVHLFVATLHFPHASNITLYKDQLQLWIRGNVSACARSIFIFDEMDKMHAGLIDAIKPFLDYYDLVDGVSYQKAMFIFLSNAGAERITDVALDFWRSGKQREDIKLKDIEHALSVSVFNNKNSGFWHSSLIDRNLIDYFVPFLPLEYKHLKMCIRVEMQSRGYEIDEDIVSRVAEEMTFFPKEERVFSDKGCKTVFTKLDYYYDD

Torsin-1A (Homo sapiens) [18] = molecular target: Torsin-1A (Homo sapiens) (UniProt O14656); experiment: torsin A mutant lysate binding on microarrays – cell lysate, small-molecule microarray, COS7 lysate, 635/667 nm fluorescence, primary screen (AID 1150); conditions: COS7 hTOR1A mutant lysate, 635 nm fluorescence, higher = more signal;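 also: score pools 667 nm emission and signal to noise measuring lysate protein binding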
[19] = system: Sonic hedgehog protein (Shh); experiment: Sonic hedgehog microarray binding compounds – biochemical, small-molecule microarray, 635/667 nm fluorescence, primary screen (AID 1151); conditions: 635 nm fluorescence, higher = more signal;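 also: Shh protein binding to compounds spotted on small-molecule microarray slides; score combines spot fluorescence intensity with signal-to-noise across triplicate slides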

Compound | composite z-score [1] | composite z-score [2] | composite z-score [3] | composite z-score [4] | composite z-score [5] | composite z-score [6] | z-score [7] | composite z-score (Lefty1) | composite z-score [8] | z-score [9] | composite z-score [10] | z-score [11] | z-score [12] | z-score [13] | z-score [14] | composite z-score [15] | composite z-score [16] | composite z-score (Torsin-1A (Homo sapiens) [17]) | composite z-score (Torsin-1A (Homo sapiens) [18]) | composite z-score [19]
COc1ccc(C#Cc2ccc3c(c2)[C@]2(C(=O)N3)[C@H](C(=O)N3CCc4cc(OC)c(OC)cc4C3)[C@H]3C(=O)O[C@H](c4ccccc4)[C@H](c4ccccc4)N3[C@@H]2c2ccc(OCCO)cc2)cc1 | 0.441 | 1.2 | 1.1 | 0.821 | 1.21 | 1.24 | -1.09 | 0.941 | 1.17 | -0.297 (inactive) | 0.665 | -0.763 (inactive) | -0.745 (inactive) | -0.258 (inactive) | -0.166 (inactive) | 1 | 0.136 | 0.947 | 0.488 | 1.88
C=CCNC(=O)[C@H]1[C@@H]2C(=O)O[C@@H](c3ccccc3)[C@@H](c3ccccc3)N2[C@@H](c2ccc(O)cc2)[C@]12C(=O)Nc1ccc(C#Cc3ccc(OC)cc3)cc12 | 0.194 | 1.22 | 0.403 | 0.789 | 1.16 | 1.13 | -0.769 | 0.597 | 0.278 | 0.153 (inactive) | 0.555 | -3.44 (inactive) | -0.182 (inactive) | -0.141 (inactive) | 0.468 (inactive) | 0.252 | -0.0523 | 0.11 | 0.117 | 0.667
C=CCC(OC(C)=O)[C@@H]1[C@@H](N(Cc2ccc(-c3ccccc3)cc2)C(=O)c2ccc(C)cc2)c2cc(OCCCO)ccc2N1C(=O)Cc1ccc(OC)cc1 (stereo not given in full) | -0.109 | -0.33 | -0.026 | 0.386 | 0.534 | -0.177 | 1.85 | 0.0835 | 0.115 | -1.58 (inactive) | -0.0283 | -0.536 (inactive) | 0.307 (inactive) | 0.904 (inactive) | 0.429 (inactive) | 1.36 | -0.101 | -0.691 | -0.0431 | 0.726
COc1ccccc1CN1C(=O)c2ccccc2[C@](Cc2ccccc2I)(C(=O)NCc2ccccc2)[C@@H]1c1ccc(CO)cc1 | -0.0448 | 0.406 | -0.2 | 0.414 | -0.526 | -0.243 | 0.109 | -0.88 | 0.687 | 0.0375 (inactive) | 0.0733 | -0.553 (inactive) | 0.166 (inactive) | -0.412 (inactive) | -0.0005 (inactive) | -0.476 | 0.0627 | 0.999 | 2.06 | -0.197
[N-]=[N+]=NCc1ccccc1[C@@H]1OC(c2ccc(OCCCO)cc2)=N[C@]1(Cc1ccccc1)C(=O)O | 1.25 | 0.445 | 1.4 | 0.635 | 0.592 | 0.0221 | 1.36 | -0.548 | 0.536 | -1.44 (inactive) | -0.198 | -0.354 (inactive) | -0.608 (inactive) | 1.19 (inactive) | -0.707 (inactive) | 0.728 | -0.016 | 0.497 | 0.786 | -0.934
COCCOC(=O)N1C(=O)[C@@]2(c3ccccc31)[C@H](c1ccc(O)cc1)N1[C@H](c3ccccc3)[C@H](c3ccccc3)OC(=O)[C@H]1[C@@H]2C(N)=O | -0.445 | -0.218 | -0.046 | -1.35 | -0.601 | -0.239 | 0.181 | -0.0341 | -0.0601 | -0.144 (inactive) | -0.235 | -1.34 (inactive) | 0.0439 (inactive) | 0.208 (inactive) | 1.88 (inactive) | -0.516 | -0.128 | -1.04 | 0.619 | -0.218
C/C=C/[C@H](CCn1cc([C@H](O)c2ccccc2)nn1)[Si](C)(C)c1ccc(OC)cc1 | 0.382 | -0.559 | -0.3 | -1.17 | -0.735 | -0.997 | 0.45 | -0.781 | -0.777 | 0.173 (inactive) | -0.582 | -1 (inactive) | 0.303 (inactive) | -0.272 (inactive) | 0.0712 (inactive) | -0.832 | -0.263 | 0.0596 | -0.57 | -0.478
C=C(/C(=C/C[C@@H](OC(=O)c1ccncc1)c1ccc(CO)o1)c1cc(C(=O)OC)ccc1OC)C(C)C | 1.02 | 1.23 | 0.317 | 0.415 | 1.09 | 1.3 | 0.375 | 1.24 | 0.553 | -4.24 (inactive) | 0.569 | -0.82 (inactive) | -0.0553 (inactive) | 8.87 (active) | 3.69 (inactive) | 0.229 | 0.0633 | 1.24 | 0.946 | 1.2
O=[N+]([O-])c1ccc(C[n+]2ccc(CCCO)cc2)o1 | -0.0383 | 1.07 | 1.08 | 0.752 | 1.4 | 1.77 | -0.506 | 0.73 | 0.226 | -0.868 (inactive) | 0.98 | -1.22 (inactive) | 0.0757 (inactive) | 0.0026 (inactive) | 0.619 (inactive) | 1.15 | 0.189 | 0.153 | 0.263 | 1.06
O=C(NCC(O)CO)[C@@]1(Cc2ccccc2)COC(c2ccc(OCCCO)cc2)=N1 (stereo not given in full) | 0.0139 | 0.0528 | 0.216 | 0.531 | -0.453 | 0.0393 | -0.165 | -0.743 | 0.488 | 0.37 (inactive) | 0.0149 | -0.0858 (inactive) | 0.741 (inactive) | 0.895 (inactive) | -0.18 (inactive) | -0.131 | 0.124 | -0.0598 | 0.0184 | -0.342
